From PubChem
Gli-Sufu block: Gli-Sufu pathway antagonism; Sufu-KO-LIGHT fibroblasts, Gli luciferase reporter luminescence; inhibition, % at 5 µM; 0.74% of 340,000 active; AID 588413;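 active = inhibition above about 55%, limit read from the data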;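 also: 0% = DMSO-treated cells and 100% = wells with medium but no cells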
CSC inhib: cancer stem cell inhibition; cancer stem cell-like cells viability, luminescence; inhibition, % at 7.5 µM; 1.1% of 300,000 active; AID 2717; in the data active = inhibition above about 75%; tested in HMLE shEcad cells
Beta cell apopt: blocks beta cell apoptosis. INS-1E cytokine-induced death, ATP luminescence, 48 h; percent of positive-control rescue, neutral wells zero. protection from apoptosis, % (test concentration not listed). 0.8% of 300,000 active. AID 435005;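 active = Every replicate reaches about 75%, or at least half do and their mean reaches it too, limit read from the data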;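 also: 0% = cytokine-treated negative control wells and 100% = positive control rescue; higher means more ATP so stronger rescue from cytokine killing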
Mdm2 MdmX PPI: inhibitors of human Mdm2/MdmX interaction; inhibition, % at 8 µM; O15151+Q00987; 3% of 330,000 active; SaOS-2 split-luciferase Mdm2/MdmX complementation, luminescence;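 active = inhibition of at least 50% at 8 µM in the primary screen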
Target sequence (O15151 whole entry, looked up): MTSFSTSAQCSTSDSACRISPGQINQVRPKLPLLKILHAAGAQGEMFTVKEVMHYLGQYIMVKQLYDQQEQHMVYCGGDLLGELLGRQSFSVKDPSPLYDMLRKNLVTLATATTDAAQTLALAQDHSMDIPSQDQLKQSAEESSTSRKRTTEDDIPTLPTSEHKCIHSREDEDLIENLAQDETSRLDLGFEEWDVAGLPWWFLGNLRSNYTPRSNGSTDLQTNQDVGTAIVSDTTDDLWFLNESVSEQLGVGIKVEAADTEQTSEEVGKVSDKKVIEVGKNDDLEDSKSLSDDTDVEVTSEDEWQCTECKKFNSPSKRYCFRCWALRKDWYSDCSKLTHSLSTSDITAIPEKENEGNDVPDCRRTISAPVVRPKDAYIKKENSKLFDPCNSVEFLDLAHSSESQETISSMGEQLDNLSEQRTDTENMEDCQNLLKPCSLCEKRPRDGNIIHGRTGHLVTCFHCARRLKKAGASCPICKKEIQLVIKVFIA
Target sequence (Q00987 whole entry, looked up): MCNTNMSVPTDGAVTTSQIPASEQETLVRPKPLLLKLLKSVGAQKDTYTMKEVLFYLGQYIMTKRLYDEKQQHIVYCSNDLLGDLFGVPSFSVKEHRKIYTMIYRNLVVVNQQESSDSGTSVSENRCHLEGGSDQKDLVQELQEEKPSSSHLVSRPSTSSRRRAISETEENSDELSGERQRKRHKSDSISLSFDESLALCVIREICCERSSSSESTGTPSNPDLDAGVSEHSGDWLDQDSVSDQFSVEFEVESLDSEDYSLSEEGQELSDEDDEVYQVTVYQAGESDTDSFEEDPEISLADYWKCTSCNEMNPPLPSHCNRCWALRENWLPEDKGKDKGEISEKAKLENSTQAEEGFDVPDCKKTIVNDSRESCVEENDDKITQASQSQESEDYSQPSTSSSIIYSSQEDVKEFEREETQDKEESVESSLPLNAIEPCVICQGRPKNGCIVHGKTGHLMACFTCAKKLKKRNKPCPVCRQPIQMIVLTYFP
697 NFkB inh: inhibitors of the PMA/ionomycin-induced NF-kB reporter in 697 B cells | 697 B-cell NF-kB luciferase reporter, 16 h | inhibition, % at 4 µM | 0.33% of 330,000 active | AID 435022; in the data active = inhibition above about 35%
Jurkat NFkB inh: lowers PMA/ionomycin-induced NF-kB signal in Jurkat cells | PMA/ionomycin-induced NF-kB luciferase reporter, luminescence | inhibition, % at 4 µM | 0.53% of 330,000 active | AID 435003; in the data active = inhibition above about 50%
Mdm2-MdmX conf: confirmation of human Mdm2/MdmX interaction inhibitors; shares compounds with Mdm2 MdmX PPI; Mdm2-MdmX binding, luminescent assay; inhibition, % at 8 µM; 55% of 10,000 active; in the data active = inhibition above about 40%
Full FLuc ctr: inhibits full-length luciferase, flagging false Mdm2/MdmX hits; 77% of 6,200 active; shares compounds with Mdm2 MdmX PPI; SaOS-2 full-length luciferase counterscreen, luminescence; inhibition, % at 8 µM;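 active = mean inhibition at 8 µM reaching about 37%, which flags the compound as non-specific, limit read from the data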;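 also: p53-null SaOS-2 cells with luciferase driven by a doxycycline-inducible promoter; compound on cells about two nights before reading with doxycycline added after day one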
The depositor's hits bear a star; ? = inconclusive; . = no result given. Rows were chosen to be rich in hits. Some 4.5% of all compounds tested hit in one or more screens of this group.

SMILES	Gli-Sufu block	CSC inhib	Beta cell apopt	Mdm2 MdmX PPI	697 NFkB inh	Jurkat NFkB inh	Mdm2-MdmX conf	others
CC(C)COCc1ccc(O)c2ncccc12	21	10	89*	59*	3	8	44*	Full FLuc ctr=52*
O=[N+]([O-])c1cccc(S(=O)(=O)NCC2CC3CCC2C3)c1 (stereo not drawn)	1	1	5	12	-7	7	.
C[C@H](CO)N1C[C@H](C)[C@@H](CN(C)S(=O)(=O)c2ccc(F)cc2)Oc2ccc(NS(=O)(=O)c3ccc(F)cc3)cc2C1=O	-2	-18	5	12	7	6	.
COc1ccc(-c2csc3ncnc(Sc4nnnn4C)c23)cc1	-6	52	-18	68*	16	7	46*	Full FLuc ctr=21
COc1ccc(NC(=O)c2ccc(-c3ccc(-c4noc(C)n4)cc3C)cc2)cc1N1CCN(C)CC1	8	56	14	99*	-19	-18	23
Cc1ccnc(SCC(=O)NC2CC2)n1	-14	4	-4	3	-58	-8	.
CC1(C)C[C@H]2C3=CCC4[C@@]5(C)CC[C@H](O)[C@](C)(CO)C5CC[C@@]4(C)[C@]3(C)CC[C@@]2(C)[C@H](O)[C@@H]1O (stereo partly drawn)	-5	.	.	87*	1	-1	57*	Full FLuc ctr=60*
COc1ccc(C2C(C#N)=C(N)Oc3c2ccc2cccnc32)cc1OC (stereo not drawn)	14	51	99*	81*	-102	44	78*	Full FLuc ctr=60*
O=C(CC1SC(N2CCCCC2)=NC1=O)Nc1cccc(C(=O)Nc2ncccc2O)c1 (stereo not drawn)	-5	.	2	9	-16	4	.
O=C(CCSc1ccccc1)N1CCN(c2ccccc2)CC1	-46	-11	1	-75	-42	-35	.
Cc1ccc(NC(=O)c2[nH]cnc2C(=O)NN)cc1	-8	-1	-1	-4	-13	-4	.
Cc1ccn2c(Nc3ccccc3)c(-c3ccccn3)nc2c1	24	81*	96*	81*	1	-1	83*	Full FLuc ctr=21
Cc1c(C(=O)N2CCN(Cc3ccc4c(c3)OCO4)CC2)sc2ncnc(N3CCN(c4ccccc4F)CC3)c12	18	-4	-7	63*	-11	23	23
CCC(=O)Nc1cccc(-c2cc3ccccc3oc2=O)c1	1	.	-1	14	-13	-7	.
Clc1cncc(Cl)c1N/N=C/c1ccncc1	3	10	-25	65*	24	35	63*	Full FLuc ctr=28
FC(F)(F)c1nc2ccccc2n2c(-c3ccc(Cl)cc3)nnc12	11	.	101*	96*	-11	34	96*	Full FLuc ctr=41*
CCN(Cc1ccccc1)c1ccc(N=Nc2nn(C)c(C)c2[N+](=O)[O-])cc1	-48	14	-1	-4	-66	-13	.
C=CCc1cccc(/C=N/NC(=O)CCCNc2ccc(C)cc2)c1O	-6	49	-2	.	.	.	.
N/C(=N\OC(=O)c1ccc(F)cc1)c1ccc(Br)cc1	-54	-2	1	51*	-84	-81	-11
CC(Sc1nnc(Nc2ccccc2)s1)C(=O)Nc1nc(-c2ccccc2)cs1 (stereo not drawn)	-13	38	1	65*	-22	-37	72*	Full FLuc ctr=101*
CCCN(CC(=O)Nc1ccccc1C)C(=O)COc1c(C)cccc1C	-2	.	-4	-8	-52	-26	.
CC1=CN(S(=O)(=O)c2ccc(C)cc2)C[C@@H]2c3ccccc3N(S(=O)(=O)c3ccc(C)cc3)[C@H]12	-2	.	.	7	-27	.	.
COc1ccc2c(c1)OC[C@H]1[C@H]2N2C(=O)c3ccccc3NC(=O)[C@@]2(C)[C@H]1c1ccccc1	-9	.	4	50*	6	9	36	Full FLuc ctr=54*
Cc1nc(CSc2nc3[nH]ncc3c(=O)n2-c2ccccc2)cs1	3	.	-15	-12	-17	-11	.
CC(C)(CNC(=O)c1ccc(-c2ccccc2Cl)o1)N1CCOCC1	-10	16	2	-12	-45	-35	.
SMILES	Gli-Sufu block	CSC inhib	Beta cell apopt	Mdm2 MdmX PPI	697 NFkB inh	Jurkat NFkB inh	Mdm2-MdmX conf	others
CN(C)Cc1c(O)ccc2c1O/C(=C\C=C\c1ccccc1)C2=O	-8	51	-27	101*	-20	6	72*	Full FLuc ctr=21
CN(C)/C=N/c1[nH]ncc1C#N	-1	-9	-3	8	4	0	.
N#Cc1sc2nccc(Nc3ccccc3)c2c1N	-10	-9	-16	92*	-18	33	78*	Full FLuc ctr=49*
COc1ccc(C(=O)Nc2ccc(C(=O)Nc3cccc(C)c3)cc2)cc1	8	-5	51	56*	9	12	39	Full FLuc ctr=73*
Cc1cc(/C=N/n2c(COc3ccccc3C)nc3ccccc3c2=O)c(O)c([N+](=O)[O-])c1	38	62	79*	56*	-45	-2	64*	Full FLuc ctr=46*
O=C1c2ccccc2C(=O)N1c1ccc(Cl)cc1	.	-4	-4	-3	-2	9	.
O=C(/C=C/c1cc(Br)ccc1O)c1ccco1	9	?	10	18	-9	11	.
Cc1ccc(OCC(O)Cn2c(=N)n(Cc3ccccc3)c3ccccc32)cc1 (stereo not drawn)	27	33	49	67*	-46	11	52*	Full FLuc ctr=49*
O=c1cc(-c2ccccc2Cl)oc2cc(O)cc(O)c12	-14	-8	4	17	-26	-12	.
O=C(C1CCCN1C(=O)c1cccs1)N1CCN(S(=O)(=O)c2ccc(F)cc2)CC1 (stereo not drawn)	8	.	0	-2	16	-3	.
Cc1cc(C)c2sc(N(CCCN(C)C)C(=O)c3ccc(S(=O)(=O)N4CCCc5ccccc54)cc3)nc2c1	0	101*	.	99*	-10	19	57*	Full FLuc ctr=73*
CC1(C)C[C@H]2C3=CCC4[C@@]5(C)CC[C@H](O)[C@](C)(CO)C5CC[C@@]4(C)[C@]3(C)C[C@H]3O[C@@H]1[C@H](O)[C@]32CO (stereo partly drawn)	-31	-21	2	10	11	-17	.
O=C(CN1C(=O)CSc2ccc(S(=O)(=O)N3CCOCC3)cc21)NCc1ccc(F)cc1	-8	-10	4	-4	-6	-6	.
CSc1ccccc1C(=O)Nc1ncc(C)s1	15	-2	-10	0	18	-4	.
CCOC(=O)C1C(=O)NC(C(=O)OCC)(C(=O)OCC)C1C(C)CC (stereo not drawn)	4	.	.	.	.	.	.
Cc1ccc(NC(=O)c2ccc(NCCCN3CCC(C)CC3)c([N+](=O)[O-])c2)cc1F	9	-1	1	60*	19	23	55*	Full FLuc ctr=47*
